Measured values reported in PubChem BioAssay.
Where “and” joins values, the source holds several entries; their conditions need not be identical. Identical values can stand only once. Unmarked numbers belong to inactive results. Results filed as inconclusive are left out. Calls of active or inactive are those of the source. Unless noted, how the calls were made is not given here.

Assays:
[1] = signal quenchers or enhancers, Cy5 substrate/SSB – biochemical, NIH Clinical Collection, E. coli SSB, artefact control for HCV NS3 helicase inhibitor project (AID 743268); conditions: Cy5-oligo bound E. coli SSB, fluorescence interference
[2] = system: Hepatitis C virus NS3 helicase; experiment: blockers of NS3h binding to DNA – biochemical, fluorescence polarization, NIH Clinical Collection, primary screen (AID 743270); conditions: NS3 helicase binding to Cy5-dT15 DNA, hits give high values, concentration not given here
[3] = target: Single-stranded DNA-binding protein (Escherichia coli (strain K12)) (UniProt P0AGE0); experiment: SSB-ssDNA binding inhibitors – biochemical, fluorescence polarization, NIH Clinical Collection, counter-screen for HCV NS3 helicase inhibitor project (AID 743271; in the data active means inhibition above about 28%); conditions: E. coli SSB-DNA binding, hits give high values, concentration not given here
[4] = compounds distorting NS3 helicase fluorescence signal – biochemical, NIH Clinical Collection, artefact control for HCV NS3 helicase inhibitor project (AID 743272); conditions: fluorescence interference counterscreen, HCV NS3 helicase assay; hits give low values;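 further: HCV NS3 helicase with a Cy5 labelled single stranded DNA probe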
[5] = viability loss in pontine glioma line – cell-based, SU-DIPG-XIII, MIPE4.0, CellTiter-Glo, qHTS, dose response (AID 1347061; cut-off not given, nearly all actives have AC50 up to about 37 µM;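 further: cells exposed to compound for 48 hours before readout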); conditions: CellTiter-Glo ATP luminescence
[6] = viability loss in pontine glioma line – cell-based, JHH-DIPG-1, MIPE4.0, CellTiter-Glo, qHTS, dose response (AID 1347062; cut-off not given, nearly all actives have AC50 up to about 27 µM); conditions: JHH-DIPG-1 viability, CellTiter-Glo ATP luminescence
[7] = viability loss in pontine glioma line – cell-based, SU-DIPG-IV, MIPE4.0, CellTiter-Glo, qHTS, dose response (AID 1347063; cut-off not given, nearly all actives have AC50 up to about 30 µM;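 further: compound exposure lasted 48 hours before the viability readout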); conditions: CellTiter-Glo ATP luminescence
[8] = growth inhibition of DIPG cells – cell-based, MIPE4.0 library, CellTiter-Glo luminescence, qHTS (AID 1347066; cut-off not given, nearly all actives have AC50 up to about 30 µM;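 further: cells exposed to compound for 48 hours before readout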); conditions: SU-DIPG-VI viability, CellTiter-Glo ATP luminescence
[9] = system: F380Y/beta4; experiment: BK channel mutant inhibitors and activators – cell-based, U2OS BacMam, thallium flux, beta subunits, selectivity assay, profiling panel (AID 1259406;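 active means thallium flux through the channel raised or lowered by more than 3 SD from vehicle-only wells, actives on both sides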;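 further: initial slope of Thallos dye fluorescence rise after thallium is added; log ratio against the mean of 0.3% DMSO vehicle wells on the same plate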); conditions: U2OS BacMam BK variants, at 30 µM
[10] = target: Calcium-activated potassium channel subunit alpha-1 (Homo sapiens) + Leucine-rich repeat-containing protein 26 (Homo sapiens) (UniProt Q12791+Q2I0M4); experiment: as above; conditions: U2OS BacMam BK variants, F380Y/Slo1WT/gamma1, at 30 µM
[11] = system: R275C/beta4; experiment: as above; conditions: U2OS BacMam BK variants, at 30 µM
[12] = system: Aerobactin synthetase IucA (Klebsiella pneumoniae); experiment: inhibition of K. pneumoniae IucA enzyme – biochemical, Tocris library, absorbance (AID 1345561); conditions: purified IucA enzyme assay, absorbance (OD) read-out; hits give low values;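 tested at 8 µM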;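 further: 100% = enzyme without compound and 0% = no enzyme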
[13] = system: Neuropilin-2 / VEGF-C interaction (human); experiment: small molecules blocking Neuropilin-2/VEGF-C interaction – biochemical, microplate binding format, z-score (AID 743281); conditions: microplate NRP2/VEGF-C binding assay; hits give low values
[14] = viability loss in pontine glioma line – cell-based, SU-DIPG-XVII, MIPE5.0, CellTiter-Glo, qHTS, dose response (AID 1347060; cut-off not given, nearly all actives have AC50 up to about 26 µM); conditions: CellTiter-Glo ATP luminescence
[15] = JHH-DIPG-1 glioma cell viability, MIPE5.0 library, CellTiter-Glo luminescence, qHTS (AID 1347067; cut-off not given, nearly all actives have AC50 up to about 26 µM;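 further: cells exposed to compound for 48 hours before readout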); conditions: JHH-DIPG-1 glioma viability, CellTiter-Glo ATP luminescence
[16] = growth inhibition of DIPG cells – cell-based, MIPE5.0 library, qHTS (AID 1347068; cut-off not given, nearly all actives have IC50 up to about 30 µM); conditions: SU-DIPG-XXV viability

Chain of Calcium-activated potassium channel subunit alpha-1 (Homo sapiens) + Leucine-rich repeat-containing protein 26 (Homo sapiens) (Q2I0M4 whole entry, looked up, one chain of several): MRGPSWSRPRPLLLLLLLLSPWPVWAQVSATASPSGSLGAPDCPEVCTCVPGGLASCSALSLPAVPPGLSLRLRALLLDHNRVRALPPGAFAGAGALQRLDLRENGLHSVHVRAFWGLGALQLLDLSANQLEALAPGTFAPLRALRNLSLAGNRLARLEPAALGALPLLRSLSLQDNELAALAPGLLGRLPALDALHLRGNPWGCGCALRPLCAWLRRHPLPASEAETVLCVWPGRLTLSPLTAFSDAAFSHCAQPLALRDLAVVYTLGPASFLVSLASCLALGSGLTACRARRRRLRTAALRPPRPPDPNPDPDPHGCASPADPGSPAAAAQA

## CN1CCN(C(=O)O[C@H]2c3nccnc3C(=O)N2c2ccc(Cl)cn2)CC1
[1]
  fluorescence ratio: 1
[2]
  inhibition: -4.09%
[3]
  inhibition: -4.29%
[4]
  fluorescence ratio: 1.03
[5]
  outcome: inactive
[6]
  outcome: inactive
[7]
  outcome: inactive
[8]
  outcome: inactive
[9]
  log fold change Tl+ flux: -0.00667
[10]
  log fold change Tl+ flux: -0.0271
[11]
  log fold change Tl+ flux: 0.00608

## Nc1ccncc1
[12]
  remaining activity: 127%

## C#CCN(C)[C@H](C)Cc1ccccc1
[1]
  fluorescence ratio: 0.95 and 0.99
[2]
  inhibition: -5.15% and -7.73%
[3]
  inhibition: 2.21% and -4.29%
[4]
  fluorescence ratio: 0.9 and 0.99
[13]
  z-score: -0.865
[14]
  outcome: inactive
[5]
  outcome: inactive
[6]
  outcome: inactive
[7]
  outcome: inactive
[15]
  outcome: inactive
[16]
  outcome: inactive
[9]
  log fold change Tl+ flux: 0.0201
[10]
  log fold change Tl+ flux: 0.000386
[11]
  log fold change Tl+ flux: -0.0396

## CN1C(=O)CN=C(c2ccccc2)c2cc([N+](=O)[O-])ccc21
[1]
  fluorescence ratio: 1.07
[2]
  inhibition: 5.94%
[3]
  inhibition: 1.44%
[4]
  fluorescence ratio: 1.04
[13]
  z-score: -0.553
[9]
  log fold change Tl+ flux: 0.0228
[10]
  log fold change Tl+ flux: -0.000886
[11]
  log fold change Tl+ flux: 0.0115

## CCN(CC)CCOC(=O)C(O)(c1ccccc1)c1ccccc1
[1]
  fluorescence ratio: 0.99
[2]
  inhibition: -1.19%
[3]
  inhibition: -0.87%
[4]
  fluorescence ratio: 0.98
[13]
  z-score: 0.28
[9]
  log fold change Tl+ flux: 0.0464
[10]
  log fold change Tl+ flux: -0.0223
[11]
  log fold change Tl+ flux: 0.00187

## COc1ccc(C(=O)N2CCCC2=O)cc1
[12]
  remaining activity: 97.7%
[14]
  outcome: inactive
[5]
  outcome: inactive
[6]
  outcome: inactive
[7]
  outcome: inactive
[8]
  outcome: inactive
[15]
  outcome: inactive
[16]
  outcome: inactive

## C[N+]1(CCC(C(N)=O)(c2ccccc2)c2ccccc2)CCCCC1
[1]
  fluorescence ratio: 1.01
[2]
  inhibition: -1.98%
[3]
  inhibition: -0.1%
[4]
  fluorescence ratio: 0.95
[13]
  z-score: -0.188
[9]
  log fold change Tl+ flux: -0.00383
[10]
  log fold change Tl+ flux: 0.0152
[11]
  log fold change Tl+ flux: -0.0252

## CC[C@@H](CO)NC(=O)[C@@H]1C=C2c3cccc4c3c(cn4C)C[C@H]2N(C)C1
[12]
  remaining activity: 121%

## CC(C)c1cccc(C(C)C)c1O
[1]
  fluorescence ratio: 0.96
[2]
  inhibition: -1.36%
[3]
  inhibition: 4.1%
[4]
  fluorescence ratio: 0.87
[14]
  outcome: inactive
[6]
  outcome: inactive
[7]
  outcome: inactive
[8]
  outcome: inactive
[15]
  outcome: inactive
[16]
  outcome: inactive
[9]
  log fold change Tl+ flux: -0.00471
[10]
  log fold change Tl+ flux: -0.0487
[11]
  log fold change Tl+ flux: -0.0411

## NC(=O)OCCCc1ccccc1
[1]
  fluorescence ratio: 1.07
[2]
  inhibition: 0.4%
[3]
  inhibition: -1.64%
[4]
  fluorescence ratio: 1.03
[13]
  z-score: -0.636
[9]
  log fold change Tl+ flux: 0.0583
[10]
  log fold change Tl+ flux: -0.0246
[11]
  log fold change Tl+ flux: -0.0265

## Oc1cc(Cl)ccc1Oc1ccc(Cl)cc1Cl
[1]
  fluorescence ratio: 1.01
[2]
  inhibition: 2.27%
[3]
  inhibition: -0.48%
[4]
  fluorescence ratio: 0.91
[9]
  log fold change Tl+ flux: -0.429 (active)
[10]
  log fold change Tl+ flux: -0.0387
[11]
  log fold change Tl+ flux: 0.0409

## c1ccc2c(c1)OCC(C1=NCCN1)O2 (stereo not given)
[12]
  remaining activity: 99.1%

## CCC(COC(=O)c1cc(OC)c(OC)c(OC)c1)(c1ccccc1)N(C)C (stereo not given)
[1]
  fluorescence ratio: 0.98
[2]
  inhibition: -1.19%
[3]
  inhibition: -0.87%
[4]
  fluorescence ratio: 0.98
[13]
  z-score: -1.07
[9]
  log fold change Tl+ flux: -0.301 (active)
[10]
  log fold change Tl+ flux: -0.141 (active)
[11]
  log fold change Tl+ flux: -0.198 (active)

## NP(N)(=O)NC(=O)c1ccc(F)cc1
[12]
  remaining activity: 91.8%

## NC1=NC(=O)C(c2ccccc2)O1 (stereo not given)
[1]
  fluorescence ratio: 1.02
[2]
  inhibition: 2.77%
[3]
  inhibition: 1.44%
[4]
  fluorescence ratio: 0.93
[13]
  z-score: -1.08
[9]
  log fold change Tl+ flux: 0.00709
[10]
  log fold change Tl+ flux: -0.0447
[11]
  log fold change Tl+ flux: -0.0245

## COc1cccc([C@@]2(O)CCCC[C@@H]2CN(C)C)c1
[13]
  z-score: 0.404
[9]
  log fold change Tl+ flux: -0.0244
[10]
  log fold change Tl+ flux: -0.0312
[11]
  log fold change Tl+ flux: -0.00931

## c1ccc(C2CC2)c(OCC2=NCCN2)c1
[12]
  remaining activity: 102%
